The campaign covered roughly 400,000 compounds. About 13,000 (3.2%) were called active. Inconclusive results (about 18%) are left out. Calls come from the whole dose curve; as a rule, active = well fitted cell-killing curve with a large enough effect; inconclusive = small, poorly fitted or top-dose-only effect, or effect the other way; inactive = flat fitted curve, though single readings scatter. What follows is part of a selection rich in actives, with near analogues and random picks from the rest. Entries that show only a call come without a potency.
Potency is the fitted concentration of half-maximal effect.

The assay can be described thus: qHTS assay for MDR1-selective chemotherapeutics: Primary screen using the drug-selected MDR subline cells KB-V1. Note: nearly all actives have a fitted effect of over 60% in size. The settings on record: KB-V1 MDR cells viability, CellTiter-Glo, 72 h; series mostly up to 46.1 µM. Put shortly: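 In this primary screen, KB-V1 cells overexpressing P-gp are incubated with library compounds (lowest to highest concentration) for 72 h at 37 degrees C before a luminescent ATP viability read.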
Turning to `CCN(CC)C(=O)CN(c1cccc(OC)c1)S(=O)(=O)c1ccc(C)cc1`, the Potency entry was “inactive”.
In the case of `CC(=O)Nc1ccc(NC(=O)CSCc2cnn(-c3ccccc3)c2-n2cccc2)cc1` it was “inactive”; in that of `C[C@H](CO)N1C[C@H](C)[C@@H](CN(C)S(=O)(=O)c2ccc(Oc3ccccc3)cc2)OCc2cn(nn2)CCCC1=O`, “inactive”; in that of `Cc1ccc(S(=O)(=O)N2CC3C(=O)C[C@@H](c4ccccc4Cl)N(S(=O)(=O)c4ccc(C)cc4)C3CC2c2ccccc2)cc1` (stereo partly drawn), “inactive”.
For the compound `CCOC(=O)Cn1c(SC)nc2sc3c(c2c1=O)CC(C)(C)OC3`, the Potency entry was “inactive”.
As for `O=C(Nc1cccc(S(=O)(=O)N2CCCCC2)c1)c1ccc2c(c1)OCO2`, the Potency was 3.26 µM (active).
Then `COc1ccc(-c2noc(CSc3nnc(-c4ccccc4)n3-c3ccc(F)cc3)n2)c(OC)c1`, with “inactive”; and `CC(=O)NCCC(=O)Nc1cc(S(=O)(=O)N2CCOCC2)ccc1N1CCOCC1`, with “inactive”; and `CC(=O)Nc1ccc(N2CCOCC2)c(C(=O)Nc2cccc(C)c2)c1`, with “inactive”.
With `CCOc1ccc(NC(=O)c2cnn(-c3ccccc3)c2-n2cccc2)cc1`, the Potency result was “inactive”.
Then `O=C(Nc1ccc2c(c1)OCCO2)C1c2ccccc2OCC(=O)N1Cc1ccccn1` (stereo not drawn), with “inactive”; and `Cn1c(=O)c2c(nc(NCc3ccccc3)n2CC(N)=O)n(C)c1=O`, with “inactive”; and `Cc1cc(OCCCC(=O)Nc2cc(S(=O)(=O)N3CCOCC3)ccc2N2CCOCC2)ccc1Cl`, with 13 µM (active).
Then `CCc1ccc(S(=O)(=O)N/N=C\c2ccc([N+](=O)[O-])o2)cc1`, with “inactive”; and `CCCCc1ccc(S(=O)(=O)NC(=O)C2(C)CCN2C(=O)c2ccccc2)cc1` (stereo not drawn), with “inactive”.
With `Fc1cccc(Cc2c(-c3cccc(Cl)c3)nc3ccc(Br)cn23)c1`, the Potency result was “inactive”.
Then `Cc1ccc(N2CC(c3nnc(Cc4ccccc4Cl)o3)CC2=O)cc1` (stereo not drawn), with “inactive”; and `CCCCC(=O)OC1=CN(Cc2ccccc2)S(=O)(=O)c2ccccc21`, with “inactive”.
Then `O=C(NCc1ccccc1Cl)c1csc([C@@H]2O[C@H](CO)[C@@H](O)[C@H]2O)n1`, with “inactive”; and `COc1ccc(C)cc1N(CC(=O)N1CCC(C)CC1)S(=O)(=O)c1ccc(C)cc1`, with “inactive”; and `COCCCNC(NC(=O)c1ccc(C)cc1)C(Cl)(Cl)Cl` (stereo not drawn), with 20.6 µM (active).
`CCN1C(=O)[C@H]2[C@@H](c3ccc(C(F)(F)F)cc3)N[C@]3(CCCN(Cc4ccc(Br)cc4)C3=O)[C@H]2C1=O`: the Potency result was “inactive”.
In the case of `Cc1ccc2[nH]c(=O)c(CN(CCCN(C)C)C(=O)Nc3cccc(Cl)c3)cc2c1` it was 18.4 µM (active).
In the case of `CCOC(=O)C1CCC(CN(Cc2ccc(OC)cc2)S(=O)(=O)c2ccc(F)c(C(=O)Nc3cc(C)ccc3C)c2)CC1` (stereo not drawn) it was “inactive”; in that of `COc1ccc(C(=O)O/N=C(\N)Cc2ccc(Cl)cc2Cl)cc1OC`, 23.1 µM (active).
Then `FC(F)(F)Oc1ccccc1C(c1nnnn1C1CCCCC1)N1CCN(C/C=C/c2ccccc2)CC1` (stereo not drawn), with “inactive”; and `CCn1cc(C(=O)NCc2ccccc2)c(=O)c2cc(S(=O)(=O)N3CCCCC3)ccc21`, with “inactive”; and `CC1(C)CC(=O)C=C(c2ccccc2CO)C1=O`, with “inactive”.
As to `O=C(CN1C(=O)NC2(CCc3ccccc32)C1=O)NC1CCCCC1` (stereo not drawn), the Potency entry is “inactive”.
In the case of `CCOC(=O)c1ccc(NC(=O)Cc2cccs2)cc1` it was “inactive”.
In the case of `CCOC(=O)N1CCC(NC(=O)c2ccc3nc(N4CCOCC4)sc3c2)CC1` it was 3.66 µM (active); in that of `CCOC(=O)N(C)c1c(CC)nc2c(OCc3ccccc3C(=O)OC)cccn12`, “inactive”; in that of `O=C(Nc1ccc(OC(F)(F)F)cc1)c1ccc2c(c1)no[n+]2[O-]`, 20.6 µM (active).
Then `CC(C)(C)c1ccc(C(=O)NCCn2c(N)c(C#N)c3nc4ccccc4nc32)cc1`, with “inactive”; and `COc1ccc(-c2cnc3c(c2)C(=O)N([C@H](C)CO)C[C@@H](C)[C@H](CN(C)Cc2ccccc2)O3)cc1`, with “inactive”.
For the compound `CCc1ccc(C(CNc2nc(C(F)(F)F)nc3ccccc23)N(C)C)cc1` (stereo not drawn), the Potency was 16.4 µM (active).
In the case of `CC(=O)N1CCN(Cc2cc(=O)oc3cc(C)ccc23)CC1` it was “inactive”.
In the case of `CCNC(=O)C1(C)CCN(Cc2ccc(C(=O)OCC)o2)C1` (stereo not drawn) it was “inactive”; in that of `CCCCNC(=O)C[C@@H]1C[C@@]2(C(=O)OCC)CCC=C2N(Cc2ccco2)C1=O`, “inactive”; in that of `Cc1ccc(-c2nn3c(=O)cc(CN4CCN(S(=O)(=O)c5ccc(Cl)cc5)CC4)nc3s2)cc1`, “inactive”.
Then `CN=c1scc(-c2cc(OC)ccc2OC)n1/N=C/c1c(C)[nH]c2ccccc12`, with “inactive”.
`O=C(NCCCN1CCOCC1)c1cc2c(s1)CCC2`: the Potency entry was “inactive”.
As for `Cc1ccc(CSc2ccc(S(=O)(=O)N3CCCCC3)cn2)cc1`, the Potency entry was “inactive”.
Then `Oc1[nH]c2ccccc2c1N=Nc1c(F)c(F)c(F)c(F)c1F`, with “inactive”; and `Cc1[nH]c2ccccc2c1C(=O)C(=O)N(C)c1ccccc1`, with “inactive”; and `COc1cc(/C=C2\Oc3ccc(C#Cc4ccc(O)cc4)cc3C2=O)cc(OC)c1`, with 7.31 µM (active).
In the case of `COc1ccc2ncc3c(-c4ccc(C)c(C)c4)nn(CC(=O)NC4CCCC4)c3c2c1` it was “inactive”; in that of `COc1ccc(-c2noc(CSc3nc4ccc(C)cc4[nH]3)n2)cc1`, “inactive”; in that of `N=c1n(Cc2ccc(Cl)cc2)c2ccccc2n1CC(O)c1ccco1` (stereo not drawn), 20.6 µM (active).
For `CC(=O)NC1=NN(C(C)=O)C(C)(c2ccc(C)cc2)S1` (stereo not drawn), the Potency result was “inactive”.
Then `COCC1CCCCN1C(=O)c1cc(COc2ccc(C)c(C)c2)on1` (stereo not drawn), with “inactive”; and `C[C@H](O)[C@@H]1C(=O)N2CCc3c([nH]c4ccccc34)[C@@H]2C[C@@H]1N(C)C(=O)Nc1ccc(F)cc1`, with “inactive”; and `N#Cc1ccccc1-n1c(N)c(C(=O)N2CCCC2)sc1=S`, with 16.4 µM (active).
Then `COc1ccc(N2CCN(C(=O)c3ccc4c(Cl)c5c(nc4c3)CCCC5)CC2)cc1`, with “inactive”.
As to `COc1ccc(OCCNC(=O)c2cc(C3CC3)nc3c2cnn3C(C)C)cc1`, the Potency was 8.2 µM (active).
For `O=C(CNS(=O)(=O)c1cccs1)N1CCN(c2ccccc2Cl)CC1`, the Potency entry is “inactive”.
Turning to `C[C@H](CO)N1C[C@H](C)[C@@H](CN(C)C(=O)c2cccc(F)c2)Oc2cc(-c3cncnc3)ccc2S1(=O)=O`, the Potency entry is “inactive”.
Then `CC(C)(C)c1ccc(C(=O)C[n+]2cccc3cc(Cl)ccc32)cc1`, with “inactive”; and `C[C@H]1CN(c2ccc(Br)cc2)C(=O)[C@@H]1CC(=O)Nc1ccc(Br)cc1`, with “inactive”.
On to `CCc1nc2ccc(C(=O)N3CCN(S(=O)(=O)CC)CC3)cn2c1N(C=O)CCC(C)C`, for which the Potency result was “inactive”.
In the case of `Cc1ccc(C(=O)NC2CCN(C(=O)N3CCOCC3)CC2)cc1` it was “inactive”; in that of `CCNC(=O)c1cc2c(c(-c3cccc(-c4cncnc4)c3)n1)[C@H](CCO)N(C(C)=O)C2`, “inactive”; in that of `COCCNC(=O)C1(C)CCCN(Cc2cccc(F)c2)C1` (stereo not drawn), “inactive”.
In the case of `CCCNC(=O)C1(C)CCN(C(=O)c2cc(F)ccc2C)C1` (stereo not drawn) it was “inactive”.
Then `Cc1ccc(NS(=O)(=O)c2ccc3c(c2)oc(=O)n3C)c(C)c1`, with “inactive”; and `O=C(COC(=O)c1cncc(Br)c1)Nc1ccc(S(=O)(=O)N2CCOCC2)cc1`, with “inactive”; and `COC(=O)c1ccc(C(=O)OC)c(NC(=S)N2CCN(c3cc(Cl)ccc3C)CC2)c1`, with 20.6 µM (active).
Turning to `COc1ccc(S(=O)(=O)N2CCC(C(=O)NCc3ccco3)CC2)cc1C`, the Potency result is “inactive”.
In the case of `Cc1cccc(C(=O)Nc2ccc(-c3nc4ccccc4s3)c(C)c2)c1` it was “inactive”.
Then `O=C(NCc1ccc2c(c1)OCO2)c1sccc1Br`, with “inactive”; and `CC1CCCCN1CC(=O)N1CCCc2c1c(=O)oc1ccc(OCc3ccccc3)cc21` (stereo not drawn), with “inactive”.
Then `Oc1c(C(c2ccccn2)N2CCOCC2)ccc2cccnc12` (stereo not drawn), with “inactive”; and `Cc1cccc2cc(CN(C(=O)c3cccs3)c3ccccc3)c(=O)[nH]c12`, with 23.1 µM (active); and `CC1(C2CC2)NC(=O)N(CC(=O)N2CCN(c3ccccc3F)CC2)C1=O` (stereo not drawn), with “inactive”.
Regarding `O=C(C1CCN(S(=O)(=O)c2ccc(Br)s2)CC1)N1CCN(c2ccccc2)CC1`, the Potency result was “inactive”.
In the case of `Cc1ccc(Cl)cc1-n1ncc2c(N3CCC(C(N)=O)CC3)ncnc21` it was “inactive”; in that of `CCN(CC)c1ccc(/C=C/c2c(C)cnc3ccc(C)cc23)cc1`, “inactive”.
Then `CC(NC(=S)NNS(=O)(=O)c1ccc(C(C)(C)C)cc1)c1ccccc1` (stereo not drawn), with “inactive”; and `CC(C)N(C(=O)CN1CCN(S(=O)(=O)c2ccc(Br)s2)CC1)C(C)C`, with 23.1 µM (active); and `O=C(c1cnn(-c2ccc(Cl)cc2)c1)c1ccccc1O`, with “inactive”.
Then `CCC1CCCCN1CCNS(=O)(=O)c1ccc2c(c1)CCN2C(C)=O` (stereo not drawn), with “inactive”; and `CNS(=O)(=O)c1ccc2c(c1)[nH]c(=S)n2C`, with “inactive”; and `COCCn1c(CN(Cc2ccccc2)Cc2ccccc2)nc2c1c(=O)n(C)c(=O)n2C`, with “inactive”.
In the case of `CCn1c(SCC(=O)Nc2ccc3c(c2)OCCO3)nc2c(c1=O)SC(C)C2` (stereo not drawn), the Potency was 4.11 µM (active).
For `CCOc1ccc(C(=O)NCC(=O)N2CCN(c3ccc(C(F)(F)F)cn3)CC2)cc1`, the Potency entry was “inactive”.
In the case of `O=C(CCN1CCCCC1)Nc1ccc(F)c(F)c1` it was “inactive”; in that of `COc1cc(C#Cc2ccc3cc(CCCO)oc(=O)c3c2)cc(OC)c1`, 3.66 µM (active); in that of `C=CCOc1ccccc1/C=N/NC(=O)Cc1ccccc1`, “inactive”.
Then `Oc1cc2c(cc1O)CN(C(=S)NCCc1ccc(Cl)cc1)CCC2`, with 14.6 µM (active); and `Cc1cccc(Cn2c(CN3CCC(C(=O)NCc4ccccc4Cl)CC3)cc3ccccc32)c1`, with “inactive”; and `CCOC(=O)C1CCCN(C(=O)c2cc(-c3cccs3)oc2C)CC1` (stereo not drawn), with “inactive”.
Then `COc1ccc(Cn2c(C)c(C)c(C#N)c2NC(=O)Nc2ccc(F)cc2)cc1`, with “inactive”; and `O=C(O)C1=C(C(=O)O)C2CCC1C2`, with “inactive”.
As for `C=CCn1c(SCC(=O)c2ccc(Br)cc2)nnc1C(C)NC(=O)Cc1ccc(OC)cc1` (stereo not drawn), the Potency result is “inactive”.
In the case of `O=c1[nH]c(CN2CCN(S(=O)(=O)c3ccc4c(c3)OCCO4)CC2)nc2sc3c(c12)CCCC3` it was “inactive”; in that of `CC[C@]1(O)C[C@@H]2CN(CCc3c([nH]c4ccccc34)[C@@](C(=O)OC)(c3cc4c(cc3OC)N(C)[C@H]3[C@@](O)(C(=O)OC)[C@H](OC(C)=O)[C@]5(CC)C=CCN6CC[C@]43[C@@H]65)C2)C1`, 5.17 µM (active); in that of `O=C(CN1C(=O)c2cccc3cccc1c23)Nc1ccccc1`, “inactive”.
In the case of `CC(C)Cn1c(=O)c2ccccc2n2c(-c3cccc(Cl)c3)nnc12` it was “inactive”.
